Data from PubChem BioAssay (NCATS).
Records with an inconclusive call do not appear. Calls of active or inactive are those of the source. Calls follow the shape of the dose curve; as a rule, active = well fitted curve in the direction sought with a large enough effect; inconclusive = small, poorly fitted or top-dose-only effect, or another doubt; inactive = no such curve, though single readings can be large; an effect the other way counts as inactive or inconclusive.

Assays:
[1] = tested on: KB-3-1; experiment: Cytotoxic Profiling of Annotated Libraries Using Quantitative High-Throughput Screening (AID 1296008); details: Five cell lines viability, CellTiter-Glo ATP luminescence, 48-72 h; max response: stronger effect = lower value; also: nearly all actives have a fitted effect of over 60% in size; as to max response: % is scaled to controls: 0 for no effect and ±100 for the full control effect
In short: (§1)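 Cytotoxicity was measured as CellTiter-Glo ATP luminescence, read after 10 min at room temperature. Compound treatment of the cells lasted 48 or 72 hr at 37 degrees Celsius in a qHTS format.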

[2] = tested on: NIH3T3; experiment: as above; details: Five cell lines viability, CellTiter-Glo ATP luminescence, 48-72 h; max response: stronger effect = lower value
In short: as §1

[3] = tested on: HACAT; experiment: qHTS assay to identify novel small-molecules to repurpose for Merkel cell carcinoma treatment (AID 1296009); details: MCC and control cell lines, CellTiter-Glo viability, 72 h; at 44.8 µM (top of the series) unless noted; also: nearly all actives have a fitted effect of over 60% in size
In short: (§2)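 After compound transfer in DMSO, plates were kept 72 hr at 37 degree celsius. Luminescent ATP signal from CellTiter-Glo served as viability measure, normalized against DMSO and no-cell controls.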

[4] = tested on: HEK293T; experiment: as above; details: MCC and control cell lines, CellTiter-Glo viability, 72 h; series mostly up to 44.8 µM
In short: as §2

[5] = tested on: NIH3T3; experiment: as above; details: MCC and control cell lines, CellTiter-Glo viability, 72 h; at 44.8 µM (top of the series) unless noted
In short: as §2

[6] = tested on: C33A; experiment: Primary qHTS to identify gynecologic anti-cancer compounds using libraries of approved drugs and bioactive compounds (AID 1345084); details: Gynecologic cancer cell panel viability, ATPlite luminescence, 48 h; series mostly up to 57.5 µM; also: % is scaled to controls: 0 for no effect and ±100 for the full control effect; nearly all actives have a fitted effect of over 55% in size
In short: (§3)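 Five-concentration response, 48 h; readout is ATP-driven luciferase luminescence.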

[7] = tested on: CAOV3; experiment: as above; details: Gynecologic cancer cell panel viability, ATPlite luminescence, 48 h; series mostly up to 57.5 µM
In short: as §3

[8] = tested on: CASKI; experiment: as above; details: Gynecologic cancer cell panel viability, ATPlite luminescence, 48 h; series mostly up to 57.5 µM
In short: as §3

[9] = tested on: Es-2; experiment: as above; details: Gynecologic cancer cell panel viability, ATPlite luminescence, 48 h; series mostly up to 57.5 µM
In short: as §3

[10] = tested on: HeLa; experiment: as above; details: Gynecologic cancer cell panel viability, ATPlite luminescence, 48 h; series mostly up to 57.5 µM
In short: as §3

[11] = tested on: Hek293T; experiment: as above; details: Gynecologic cancer cell panel viability, ATPlite luminescence, 48 h, control line for the selectivity index; series mostly up to 57.5 µM
In short: as §3

[12] = tested on: JEG-3; experiment: as above; details: Gynecologic cancer cell panel viability, ATPlite luminescence, 48 h; series mostly up to 57.5 µM
In short: as §3

[13] = tested on: OV90; experiment: as above; details: Gynecologic cancer cell panel viability, ATPlite luminescence, 48 h; series mostly up to 57.5 µM
In short: as §3

[14] = tested on: PA-1; experiment: as above; details: Gynecologic cancer cell panel viability, ATPlite luminescence, 48 h; series mostly up to 57.5 µM
In short: as §3

CC(C)=CCc1ccc(Oc2c(O)cc(C)cc2CO)c(C(=O)O)c1O
inactive: outcome [1] | outcome [2] | outcome [3] | Potency [4] | outcome [5] | Potency [6] | Potency [7] | Potency [8] | Potency [9] | Potency [10] | Potency [11] | Potency [12] | Potency [13] | Potency [14]

CC(=O)O[C@@H]1[C@H](O[C@@H]2O[C@H](CO)[C@@H](O)[C@H](O)[C@H]2O)[C@@H](O[C@@H]2O[C@@H](C)[C@H](O)[C@@H](O[C@@H]3O[C@H](CO)[C@@H](O)[C@H](O)[C@H]3O)[C@H]2O)[C@H](OC(=O)C23CCC4(C)C(=CCC5C6(C)CC(O)C(O[C@@H]7O[C@H](C(=O)O)[C@@H](O)[C@H](O)[C@H]7O)C(C)(C(=O)O)C6CCC54C)C2CC(C)(C)CC3O)O[C@@H]1C (some centres not stated)
inactive: outcome [1] | outcome [2] | outcome [3] inactive [at 9.27 µM] | outcome [4] inactive [at 9.27 µM] | outcome [5] inactive [at 9.27 µM] | activity change, negative = cytotoxicity [6] 3.56% [at 6.55 µM] | activity change, negative = cytotoxicity [7] 14.4% [at 6.55 µM] | activity change, negative = cytotoxicity [8] 24.3% [at 6.55 µM] | activity change, negative = cytotoxicity [9] 1.96% [at 6.55 µM] | activity change, negative = cytotoxicity [10] -1.78% [at 6.55 µM] | activity change, negative = cytotoxicity [11] 14.8% [at 6.55 µM] | activity change, negative = cytotoxicity [12] 1.97% [at 6.55 µM] | activity change, negative = cytotoxicity [13] 8.45% [at 6.55 µM] | activity change, negative = cytotoxicity [14] 25.5% [at 6.55 µM]

CC1(O)CCC2C(C(=O)O)=COC(OC3OC(CO)C(O)C(O)C3OC(=O)/C=C/c3ccc(O)cc3)C21 (configuration not stated)
inactive: max response [1] 8.2% | outcome [2] | outcome [3] inactive [at 17.4 µM] | Potency [4] | outcome [5] inactive [at 17.4 µM] | Potency [6] | Potency [7] | Potency [8] | Potency [9] | Potency [10] | Potency [11] | Potency [12] | Potency [13] | Potency [14]

C=C1CCC[C@]2(C)C[C@]3(O)OC(=O)C(C)=C3C[C@@H]12
inactive: outcome [1] | outcome [2] | outcome [3] | Potency [4] | outcome [5] | Potency [6] | Potency [7] | Potency [8] | Potency [9] | Potency [10] | Potency [11] | Potency [12] | Potency [13] | Potency [14]

CC1[C@@H](O)[C@@H](O)C2[C@]3(C)C(C[C@H]4OC(=O)[C@H](O)[C@]1(O)[C@@]24C)C(C)(O)C[C@H](O)[C@H]3O (some centres not stated)
inactive: max response [1] 4.32% | outcome [2] | outcome [3] inactive [at 17.4 µM] | Potency [4] | outcome [5] inactive [at 17.4 µM] | Potency [6] | Potency [7] | Potency [8] | Potency [9] | Potency [10] | Potency [11] | Potency [12] | Potency [13] | Potency [14]

C/C1=C\C[C@H](O[C@@H]2O[C@H](CO)[C@@H](O)[C@H](O)[C@H]2O)/C(C)=C/[C@H]2OC(=O)[C@H](C)[C@@H]2CC1
inactive: max response [1] 8.78% | outcome [2] | outcome [3] inactive [at 17.4 µM] | Potency [4] | outcome [5] inactive [at 17.4 µM] | Potency [6] | Potency [7] | Potency [8] | Potency [9] | Potency [10] | Potency [11] | Potency [12] | Potency [13] | Potency [14]

COc1cc(/C=C/c2cc(O)cc(O[C@@H]3O[C@H](CO)[C@@H](O)[C@H](O)[C@H]3O)c2)ccc1O
inactive: max response [1] 4.08% | outcome [2] | outcome [3] inactive [at 17.4 µM] | Potency [4] | outcome [5] inactive [at 17.4 µM] | Potency [6] | Potency [7] | Potency [8] | Potency [9] | Potency [10] | Potency [11] | Potency [12] | Potency [13] | Potency [14]

Nc1ncnc2c1ncn2[C@H]1CCCO1
inactive: outcome [1] | outcome [2] | outcome [3] | Potency [4] | outcome [5] | Potency [6] | Potency [7] | Potency [8] | Potency [9] | Potency [10] | Potency [11] | Potency [12] | Potency [13] | Potency [14]

CCOC(=O)c1ccc(N(C)c2csc(-c3ccccc3)n2)cc1
inactive: max response [1] 0.515% | outcome [2] | outcome [3] | Potency [4] | outcome [5] | Potency [6] | Potency [7] | Potency [8] | Potency [9] | Potency [10] | Potency [11] | Potency [12] | Potency [13] | Potency [14]

COc1cc(COC2OC(CO)C(O)C(O)C2O)cc(OC)c1O (configuration not stated)
inactive: outcome [1] | outcome [2] | outcome [3] | Potency [4] | outcome [5] | Potency [6] | Potency [7] | Potency [8] | Potency [9] | Potency [10] | Potency [11] | Potency [12] | Potency [13] | Potency [14]

COc1cc2c(cc1OC)CN(C(=O)[C@@H](NCc1ccncc1)C(C)(C)C)CC2
inactive: max response [1] 5.18% | outcome [2] | outcome [3] | Potency [4] | outcome [5] | Potency [6] | Potency [7] | Potency [8] | Potency [9] | Potency [10] | Potency [11] | Potency [12] | Potency [13] | Potency [14]

C/C=C(\C)C(=O)O[C@@H](C)[C@H]1CC[C@]2(O)C3CCC4C[C@@H](OC5CC(OC)C(OC6CC(OC)C(OC7CC(OC)C(OC8OC(C)C(OC9OC(CO)C(O)C(O)C9O)C(OC)C8O)C(C)O7)C(C)O6)C(C)O5)CC[C@]4(C)C3[C@H](O)[C@@H](O)[C@]12C (some centres not stated)
inactive: outcome [1] | outcome [2] | outcome [3] inactive [at 9.27 µM] | outcome [4] inactive [at 9.27 µM] | outcome [5] inactive [at 9.27 µM] | activity change, negative = cytotoxicity [6] 19.4% [at 6.55 µM] | activity change, negative = cytotoxicity [7] 3.47% [at 6.55 µM] | activity change, negative = cytotoxicity [8] -2.65% [at 6.55 µM] | activity change, negative = cytotoxicity [9] 10.2% [at 6.55 µM] | activity change, negative = cytotoxicity [10] 3.49% [at 6.55 µM] | activity change, negative = cytotoxicity [11] 1.78% [at 6.55 µM] | activity change, negative = cytotoxicity [12] -1.08% [at 6.55 µM] | activity change, negative = cytotoxicity [13] 15.4% [at 6.55 µM] | activity change, negative = cytotoxicity [14] 3.34% [at 6.55 µM]

NCCOCCOCCNC(=O)Cc1ccc(Nc2nc(NCc3ccc(F)cc3)nc(NCC3CCCCC3)n2)cc1
inactive: outcome [1] | outcome [2] | outcome [3] | Potency [4] | outcome [5] | Potency [6] | Potency [7] | Potency [8] | Potency [9] | Potency [10] | Potency [11] | Potency [12] | Potency [13] | Potency [14]
